TIM10 inh: growth inhibitors of TIM10 yeast strain; S. cerevisiae TIM10 strain growth, BacTiter-Glo luminescence, 24 h; inhibition, % at 10 µM; hit rate 1.4% among 330,000; AID 463195;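 active = inhibition of 40% or more at the single tested concentration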;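 also: wild-type TIM10 isogenic control strain grown at permissive 25 °C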
NLRP3 yeast inh: inhibitors of NALP3 inflammasome in yeast. inhibition, % at 10 µM. Yeast reconstituted NLRP3/ASC/caspase-1, beta-gal luminescence, 24 h. AID 2825. hit rate 0.39% among 330,000;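 active = inhibition of 50% or more; inactive = inhibition below 50%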;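 also: plate controls were induced DMSO wells for no effect and uninduced yeast grown without galactose for full effect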
NALP1 yeast inh: blocks the NALP1 inflammasome reconstituted in yeast; S. cerevisiae NALP1/ASC/caspase-1 growth, X-gal OD620, 72 h; inhibition, % at 10 µM; hit rate 0.61% among 280,000; AID 2071; in the data active = inhibition mostly above about 24%, no sharp cut-off; inactive = mostly below about 32%
tim10-1 inh: inhibits growth of tim10-1 mutant yeast. S. cerevisiae tim10-1 ts strain growth, BacTiter-Glo, 24 h. inhibition, % at 20 µM. hit rate 2.2% among 330,000. AID 463190;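 active = inhibition of at least 40%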;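 also: mutant grown at 25 °C; 0% = DMSO wells with yeast and 100% = wells holding no yeast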
tim23-1 inh: tim23-1 yeast growth inhibition. S. cerevisiae tim23-1 growth, BacTiter-Glo luminescence, 24 h. inhibition, % at 20 µM. hit rate 1.3% among 330,000. AID 463212;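 active = growth inhibition of the mutant yeast at or above 50%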;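 also: temperature-sensitive mutant grown at 25 °C; plate controls were DMSO-treated mutant yeast for no effect and medium wells lacking yeast for full effect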
tim10-1 conf: tim10-1 yeast growth inhibition, confirmed; shares compounds with tim10-1 inh; hit rate 56% among 7,400; inhibition, % at 20 µM; AID 463213; S. cerevisiae tim10-1 ts strain growth, BacTiter-Glo, 24 h;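 active = inhibition of yeast growth at or above a set limit in either of two repeat tests at 20 µM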;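 also: tim10-1 mutant grown at permissive 25 °C to find synthetic lethal compounds; 0% = DMSO yeast wells and 100% = medium wells without yeast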
An asterisk follows results filed as active; . = not tested or not shown; ! = not active in a repeat. A selection: hits, their analogues and other compounds. The true share with any hit is near 4.1%.

SMILES	TIM10 inh	NLRP3 yeast inh	NALP1 yeast inh	tim10-1 inh	tim23-1 inh	tim10-1 conf
Cc1ccc(NC(=O)c2cnn(-c3ccccc3)c2C)cc1	-13	28	4	-11	10	.
Oc1ccc(/C=C/c2ccnc3ccccc23)cc1	24	21	10	20	12	.
O=C(O)c1ccc(N/N=C/c2cc3cc4c(cc3nc2Cl)OCCO4)cc1	9	4	.	-5	4	.
COc1ccc(C(=O)CSc2nnc(COc3ccc(C#N)cc3)n2-c2ccccc2)cc1	5	-12	0	15	-5	.
Cc1ccc(NS(=O)(=O)c2ccc(-c3coc(C)n3)cc2)c(Br)c1	26	19	0	57*	50	17
Cc1cccc(/C(N)=N/OC(=O)COc2ccc(Cl)cc2)c1	21	26	20	50*	27	46*
O=C(c1cc2ccccc2cc1O)N1CCN(c2cccc(Cl)c2)CC1	37	5	.	47*	47	30*
CCCCc1ccc(NC(=S)N2CCN(C(=O)c3ccco3)CC2)cc1	25	17	3	43*	36	24
Cc1ccc(S(=O)(=O)N2CCN(C(=O)c3ccc(Br)o3)CC2)c(C)c1	10	35	19	4	38	.
O=C(O)C1=CC[C@@H](c2ccc(Cl)cc2)N(S(=O)(=O)c2ccc(Cl)cc2)[C@H]1c1cccc(Cl)c1	-8	5	.	40*	9	13
NC(=O)CSC1=Nc2ccccc2C2=NC(c3ccccc3)C(=O)N12 (stereo unspecified)	29	13	8	3	6	.
Cn1c(=NC(=O)COc2ccccc2)sc2cccc(F)c21	-28	13	.	-20	-8	.
O=C(Nc1nnc(C2CC2)s1)C1Cc2ccccc2CN1S(=O)(=O)c1ccccc1F (stereo unspecified)	6	-10	-1	12	2	.
CCN(C1CCCCC1)S(=O)(=O)c1cc(C)ccc1OC	34	5	6	43*	40	23
S=C(NC1CCCCC1)N(CCc1nc2ccccc2[nH]1)C1CCCC1	37	23	-28	50*	32	29
COc1cccc(N(C(=O)c2nc3nccc(C)n3n2)c2nc3ccccc3s2)c1	18	5	32	48*	31	24
CC(CS(=O)(=O)c1ccc2c(c1)NC(=O)CS2)C(=O)NCc1ccccc1Cl (stereo unspecified)	6	7	18	0	-9	.
COc1cc(OC)cc(C(=O)Nc2ccccc2-c2nnn(CC(=O)Nc3cc(C)on3)n2)c1	-3	-3	-2	10	-3	.
O=C1Oc2ccccc2C(=O)/C1=C\N1CCN(c2ccccc2)CC1	-7	10	-6	9	8	.
CCOC(=O)N1CCN(C(=O)c2cccc(N3C(=O)NC4CC3(C)Oc3ccc(Cl)cc34)c2)CC1 (stereo unspecified)	20	7	-20	45*	5	11
CSc1nsc(/C=C/Nc2ccc(O)cc2C)c1C#N	18	6	-1	46*	27	21
O=C(O)c1ccc(/C=C2/SC(=S)N(Cc3ccccc3)C2=O)cc1	.	.	0	.	.	.
Cc1ccc(-c2nc(-c3ccccn3)no2)cc1Cl	24	16	7	40*	44	15
Cn1c(N/N=C/c2cccs2)nc2c1c(=O)n(Cc1ccccc1)c(=O)n2C	25	9	10	40*	22	22
COc1cc(Cl)cc2c1Sc1ccccc1/C2=C/CCN(C)C	35	9	16	42*	-68	29
SMILES	TIM10 inh	NLRP3 yeast inh	NALP1 yeast inh	tim10-1 inh	tim23-1 inh	tim10-1 conf
CC(C)c1ccc2oc(-c3cc(N)ccc3O)nc2c1	4	9	13	52*	49	33*
O=C(COc1ccc(-n2ccnc2)cc1)Nc1cccc(Cl)c1	18	7	-4	11	17	.
COc1ccc(N(CC(=O)N2CCOCC2)S(C)(=O)=O)cc1	-4	4	15	-9	-6	.
Cc1ccc(-c2nc(-c3ccccn3)no2)cc1	17	32	12	43*	39	17
CC(C)C(=O)N(c1cc2sc(=O)oc2c2ccccc12)S(=O)(=O)c1cccs1	21	-13	3	47*	23	16
CCc1ccccc1Oc1coc2cc(O)ccc2c1=O	25	13	12	26	41	.
CC1(C)Cc2c(sc(NC(=O)C(=O)N3CCCC3)c2C(=O)O)CO1	2	5	16	-16	-6	.
CN(C)c1ccc(NC(=O)CC(NCc2ccccn2)C(=O)O)cc1 (stereo unspecified)	-4	4	15	14	1	.
COc1ccc(OCC(=O)Nc2ccc(S(=O)(=O)N3CCCC3)cc2)cc1	37	13	-14	26	31	.
O=c1c2oc3ccccc3c2ncn1Cc1ccc(F)cc1	-13	11	14	16	-4	.
COc1cccc(C(=O)COC(=O)CCCC(=O)NC2CCCCC2)c1	-2	6	4	5	3	.
COc1ccc(OC)c(NC(=O)CSc2nnc(-c3cnccn3)n2C)c1	6	0	8	-6	-5	.
Cc1ccc(Cl)cc1NC(=O)COC(=O)C12CC3CC(CC(C3)C1)C2	40	9	11	47*!	23	33*
O=C(/C(N=Nc1cccc(C(F)(F)F)c1)=C(/O)c1cccs1)C(F)(F)F	0	9	-6	40*	41	31*
COc1ccc(CCNC2CC(=O)N(C3CCCCC3)C2=O)cc1OC (stereo unspecified)	4	3	-15	19	20	.
Cc1ccc(-c2nnn(CC(=O)N(CC(=O)NC3CCCCC3)c3ccccc3F)n2)o1	4	13	28	2	13	.
CCOc1cc(/C=C2/COc3ccccc3C2=O)ccc1OCC(=O)N(C)C	.	.	-12	.	.	.
CC(C)N(C(=O)C(=O)c1cccn1-c1ccccc1C#N)C(C)C	12	2	2	20	5	.
Cc1ccc(-c2c(C(=O)O)c3ccccc3[nH]c2=O)cc1	-16	-2	1	6	-2	.
COc1ccccc1-n1cc(CN2CCN(C3CCCCC3)C(CCO)C2)cn1 (stereo unspecified)	-10	12	14	6	1	.
Nc1cccc(Nc2nc(OC(C(F)(F)F)C(F)(F)F)nc(OC(C(F)(F)F)C(F)(F)F)n2)c1	24	4	6	43*	28	38*
COc1ccc(C(=O)Nc2ccccc2C(=O)Nc2cccc(C)n2)cc1	25	20	5	29	31	.
O=C(O)CN(Cc1ccccc1)S(=O)(=O)c1ccc2c(c1)OCCO2	5	-15	12	-9	0	.
COc1ccc2c(c1)C(=O)N(c1ccccc1C)C(=O)C2(C)C	33	32	-6	47*	32	30
NC(=S)N1OC[C@@H]2COc3ccc4ccccc4c3[C@@H]21	39	13	-10	41*	30	21
O=C(N/N=C/c1ccc([N+](=O)[O-])o1)C(O)c1ccccc1 (stereo unspecified)	3	7	.	-8	6	.

Bioassay records from PubChem.
